From the supplement of paper PMC8728848
The full list was thinned out, with the strongest signals kept by preference.

Columns and labels:
Assay in all cases: glycan array binding signal (z-score within array); higher = stronger binding
Conditions in all cases: glycan notation: IUPAC condensed, linker removed
[1] = system: Gal3S(b1-4)GlcNAc
Outline: (§1)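 From the Consortium for Functional Glycomics database, 3228 arrays were curated, keeping only those whose protein sequence was available. Binding is given as a within-array Z-score averaged across arrays sharing a protein sequence and across linkers. Negative Z-scores can be read as non-binding.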

[2] = system: Gal3S(b1-4)[Fuc(a1-3)]GlcNAc
Outline: as §1

[3] = system: Gal(b1-4)GlcNAc
Outline: as §1

[4] = system: Gal3S(b1-3)GalNAc
Outline: as §1

[5] = system: Gal3S(b1-4)[Fuc(a1-3)]Glc6S
Outline: as §1

[6] = system: Gal(b1-6)Gal
Outline: as §1

[7] = system: Gal3S(b1-3)GlcNAc
Outline: as §1

[8] = system: Gal(b1-4)Glc
Outline: as §1

[9] = system: Gal3S(b1-4)Glc
Outline: as §1

[10] = system: Gal3S(b1-3)[Fuc(a1-4)]GlcNAc
Outline: as §1

AgI/IIC123-GFP (Streptococcus mutans)
glycan array binding signal (z-score) [1]: -0.345
glycan array binding signal (z-score) [2]: 0.852

SpGH101 (Streptococcus pneumoniae), Q8DR60
glycan array binding signal (z-score) [3]: -0.157
glycan array binding signal (z-score) [4]: 5.02
glycan array binding signal (z-score) [5]: 0.164

Wza (Escherichia coli), P0A930
glycan array binding signal (z-score) [6]: -0.876
glycan array binding signal (z-score) [7]: 0.986

LcI (Legionella pneumophila)
glycan array binding signal (z-score) [8]: 0.081
glycan array binding signal (z-score) [9]: 3.4

SiiE (Salmonella typhimurium), A0A0H3NVH0
glycan array binding signal (z-score) [10]: -0.012

BambL (Burhholderia ambifaria), Q0B4G1
glycan array binding signal (z-score) [10]: 0.713
